This is an account of results in PubChem BioAssay.

Broadly, the inhibition is the change of the read-out against control, counted positive when it falls.

A short description of assay [1]: inhibitors of mutant huntingtin aggregation, primary screen, imaging, exon1htt(103Q)mCFP cells, high-content imaging (AID 483;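 active = visual image review flags a hit and inhibition of aggregation exceeds 20%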;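 note: compound exposure lasted 3 days before fixation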;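 for nuclei count: percent of the per-plate median nuclei count of sample wells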). As to conditions: exon1htt(103Q)mCFP cell line, aggregate imaging, at 2 µM; inhibition of aggregation: stronger effect = higher value; nuclei count: measured here: cell count, toxicity.
Assay [2] can be described thus: inhibitors of E-selectin induction by TNFa, primary screen, imaging, HUVEC, immunofluorescence, MLSMR starter and 10KST1 sets (AID 487;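 active = visually confirmed hit in the image check and inhibition above 20%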;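 for inhibition: signal is fraction of cell area covered by stained E-selectin grains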;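 for nuclei count: 100% = median nuclei count of all wells on the same plate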). As to conditions: HUVEC TNFalpha-induced E-selectin immunofluorescence imaging, at 2 µM; inhibition: stronger effect = higher value; nuclei count: measured here: cell number, toxicity.
Assay [3] in a line: DUSP6 inhibitors restoring Erk phosphorylation by chemical complementation, primary imaging in DUSP6-transfected HeLa (AID 609;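 active = compounds giving at least 50% inhibition in the cell-based MKP-3 phosphatase rescue imaging test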;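 for inhibition: phospho-Erk level distribution per well compared with pooled transfected vehicle control wells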). As to conditions: HeLa MKP-3 transfected, phospho-Erk imaging KS statistic, at 10 µM, cells stimulated with TPA for 15 min.
In assay [4] the target is Dual specificity protein phosphatase 6 (Homo sapiens) (UniProt Q16828). The description is as above. The conditions noted are these: HeLa MKP-3 transfected, phospho-Erk imaging KS statistic; at 10 µM; stronger effect = higher value; cells stimulated with TPA for 15 min.
Dual specificity protein phosphatase 6 (Homo sapiens), sequence (Q16828 whole entry, looked up): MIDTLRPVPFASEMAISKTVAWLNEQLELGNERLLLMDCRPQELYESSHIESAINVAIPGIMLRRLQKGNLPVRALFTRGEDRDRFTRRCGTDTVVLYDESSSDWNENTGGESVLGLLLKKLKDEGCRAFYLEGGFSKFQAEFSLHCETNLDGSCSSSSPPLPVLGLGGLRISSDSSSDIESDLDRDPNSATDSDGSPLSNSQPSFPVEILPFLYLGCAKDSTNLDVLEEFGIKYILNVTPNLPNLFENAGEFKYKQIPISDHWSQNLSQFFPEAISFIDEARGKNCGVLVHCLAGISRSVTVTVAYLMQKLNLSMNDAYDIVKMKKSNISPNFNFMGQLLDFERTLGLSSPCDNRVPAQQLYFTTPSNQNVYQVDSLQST
The target in assay [5] is Voltage-gated potassium channel subunit beta-2 (Rattus norvegicus) (UniProt P62483). Briefly: KvBeta enzyme negative modulators, primary screen, biochemical, NADPH fluorescence (AID 622;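 active = fluorescence slope higher than the sample average by over 3 SD, cut at about -0.22 in these data, passing the limit was not always enough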;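 note: slope of raw intensity against log time taken from 70 to 1610 s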). As to conditions: recombinant KvBeta, 4-cyanobenzaldehyde reduction, at 10 µM, stronger effect = higher value.
Voltage-gated potassium channel subunit beta-2 (Rattus norvegicus), sequence (P62483 whole entry, looked up): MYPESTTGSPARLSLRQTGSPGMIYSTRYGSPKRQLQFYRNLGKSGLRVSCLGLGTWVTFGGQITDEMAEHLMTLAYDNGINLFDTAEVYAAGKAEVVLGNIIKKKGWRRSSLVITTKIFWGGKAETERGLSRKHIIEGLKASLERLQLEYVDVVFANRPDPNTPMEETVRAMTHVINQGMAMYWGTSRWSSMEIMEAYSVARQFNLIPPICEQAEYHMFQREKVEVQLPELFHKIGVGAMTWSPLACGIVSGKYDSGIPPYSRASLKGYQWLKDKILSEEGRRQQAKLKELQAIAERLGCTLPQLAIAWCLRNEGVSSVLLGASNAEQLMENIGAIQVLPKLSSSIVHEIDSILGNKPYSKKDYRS
The target is the same in assay [6]. Briefly: KvBeta positive modulators, primary screen, biochemical, NADPH fluorescence (AID 623;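 active = NADPH fluorescence slope more negative than the mean of all samples by about 3 SD, 99.7% confidence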;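 note: fluorescence intensity change per second fitted from 20 to 320 s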). The conditions noted are these: Recombinant KvBeta, NADPH fluorescence decrease slope, 10 min; at 10 µM; stronger effect = lower value.
In assay [7] the target is Alpha-2C adrenergic receptor (Homo sapiens) (UniProt P18825). In words: modulators of alpha2C/GIRK thallium flux, primary screen, cell-based, HEK293 alpha2C/GIRK1/2 (AID 624;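 active = fluorescence slope after compound addition differing from the mean of all screened samples at 99.7% confidence, in either direction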;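 note: slope of fluorescence ratio to pre-addition baseline per second over 15 to 24 s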). The conditions noted are these: thallium flux BTC fluorescence, at 10 µM, actives lie on both sides.
Alpha-2C adrenergic receptor (Homo sapiens), sequence (P18825 whole entry, looked up): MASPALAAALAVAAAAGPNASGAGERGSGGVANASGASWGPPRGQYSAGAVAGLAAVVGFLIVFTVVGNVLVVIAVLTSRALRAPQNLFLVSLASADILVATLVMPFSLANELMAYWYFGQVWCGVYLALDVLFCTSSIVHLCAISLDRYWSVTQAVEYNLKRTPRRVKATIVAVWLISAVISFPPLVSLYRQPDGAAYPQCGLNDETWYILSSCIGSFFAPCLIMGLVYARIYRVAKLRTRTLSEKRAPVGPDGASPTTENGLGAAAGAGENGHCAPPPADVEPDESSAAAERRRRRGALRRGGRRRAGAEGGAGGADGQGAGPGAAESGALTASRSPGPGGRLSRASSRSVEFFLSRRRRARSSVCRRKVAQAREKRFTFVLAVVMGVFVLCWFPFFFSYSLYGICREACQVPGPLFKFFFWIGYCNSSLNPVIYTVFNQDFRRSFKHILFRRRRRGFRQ
Assay [8] is described as follows: inhibitors of larval lipid processing in zebrafish, primary screen, whole organism, PED6 fluorescence, gall bladder and intestine (AID 686;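 active = a full or partial loss of lipid-probe fluorescence in the fish gall bladder, intestine or both, judged by eye; inactive = no fluorescence loss, or compound toxic to the fish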;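 note: larvae 5 to 7 days old with five fish per well; signal comes from phospholipase A2 cleavage of quenched PED6 carried via bile; overnight exposure to compound and PED6 before scoring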). The conditions noted are these: Zebrafish larvae PED6 lipid processing, fluorescence scoring; screened at 20 µM (by protocol).
Assay [9] in a line: inhibitors of Chlamydomonas gravitaxis, primary screen, whole organism, Chlamydomonas reinhardtii, WT vs cilia-less mutant, absorbance, 96-well (AID 463189).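 Note: 0% = wild type cc124 cells in DMSO and 100% = ciliumless bld1 mutant cells.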 As to conditions: OD600 absorbance, 2 days, at 10 µM, stronger effect = higher value.
A short description of assay [10]: inhibitors of Sendai virus-induced IRF3 signaling, primary screen, TLR/RLR signaling modifier project, cell-based, Sendai virus stimulus, luciferase, 10K MLSCN set (AID 602276;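 active = inhibition at or above 50% at 10 µM; inactive = inhibition below 50%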;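 note: firefly luciferase from ISG56 promoter only with Renilla not read in this screen; 0% = Sendai virus plus DMSO and 100% = medium plus DMSO without virus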). As to conditions: HEK293 RL24 IRF3 luciferase reporter, at 10 µM, stronger effect = higher value. (In general: Reporter assays use an easily measured gene product as a stand-in for the process of interest.)

The nature of assay [11]: inhibitors of poly I:C-induced TLR3 signaling, primary screen, cell-based, poly I:C stimulus, luciferase, 10K MLSCN set (AID 602277;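 active = inhibition of the reporter signal at or above 50%; inactive = inhibition below 50%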). The conditions noted are these: HEK293-TLR3 RL24 IRF3 luciferase reporter, at 10 µM, stronger effect = higher value.
Assay [12] addresses Muscarinic acetylcholine receptor M4 (Homo sapiens) (UniProt P08173). In words: compounds altering M4/GIRK thallium flux, either direction, primary screen, M4 allosteric agonist project, cell-based, HEK293 M4/GIRK, BTC-AM (AID 625;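 active = fluorescence slope after compound addition differing from the mean of all tested samples at 99.7% confidence, mostly higher but some lower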;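 note: thallium influx through GIRK channels coupled to M4 in HEK293 cells with BTC-AM dye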). As to conditions: at 10 µM, actives lie on both sides.
Setting [13] is: measured here: cell density z-score.
Setting [14] is: measured here: nuclear c-Myc green intensity z-score.
Setting [15] is: measured here: nuclear pErk red intensity z-score, stronger effect = higher value.

“And” between values parts separate entries of the source, which are not always exact repeats. Identical values can stand only once. The source made the active and inactive calls.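 Rule for the calls, unless noted: active = inhibition at or above 50% relative to wild type and mutant plate controls; inactive = inhibition below 50%.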

Muscarinic acetylcholine receptor M4 (Homo sapiens), sequence (P08173 whole entry, looked up): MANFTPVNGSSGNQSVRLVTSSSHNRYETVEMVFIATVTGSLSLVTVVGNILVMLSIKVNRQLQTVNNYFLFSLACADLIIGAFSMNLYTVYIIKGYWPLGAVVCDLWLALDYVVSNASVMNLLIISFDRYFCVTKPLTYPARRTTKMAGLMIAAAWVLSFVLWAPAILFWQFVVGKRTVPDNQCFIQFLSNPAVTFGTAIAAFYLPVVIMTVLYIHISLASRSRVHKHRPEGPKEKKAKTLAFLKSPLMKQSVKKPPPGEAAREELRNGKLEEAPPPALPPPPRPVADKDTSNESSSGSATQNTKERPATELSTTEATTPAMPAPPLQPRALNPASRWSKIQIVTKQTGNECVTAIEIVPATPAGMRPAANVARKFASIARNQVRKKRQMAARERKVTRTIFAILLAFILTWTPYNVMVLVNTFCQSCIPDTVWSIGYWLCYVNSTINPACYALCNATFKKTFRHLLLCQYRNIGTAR

For the compound `c1ccc2c(c1)CCCC2C1=NCCN1` (stereo not given), in assay [1], the inhibition of aggregation was -2.2% (inactive). Moreover, the results for the nuclei count in assay [1] and in assay [2] were 106% and 112%, respectively. Besides, the inhibition in assay [2] is -52.5% (inactive); in assay [4], 5.79% (inactive); in assay [9], 8.79% (inactive) and 22.7% (inactive); in assay [10], 12.1% (inactive); in assay [11] it was 48.1% (inactive). In addition, the z-score is -1.5 in [3] (setting [13]), 0.768 in assay [3] (setting [14]) and 0.367 in assay [3] (setting [15]). Besides, the fluorescence slope in assay [5] was -0.464 (inactive). In addition, the NADPH fluorescence slope in assay [6] is -5e-05 (inactive). Further, the slope in assay [7] was 0.00529 (inactive). Moreover, the compound was called inactive in assay [8].
As for `Clc1ccc(Cn2c(CN3CCCC3)nc3ccccc32)cc1`, in assay [1], the inhibition of aggregation is 13.4% (inactive). The nuclei count came out at 112% in [1] and 133% in assay [2]. Also, the inhibition was -57.5% (inactive) in [2]; 1.48% (inactive) in [4]; 2.55% (inactive) and 22.9% (inactive) in assay [9]; 16.5% (inactive) in assay [10]; 28.2% (inactive) in assay [11]. Moreover, the figures for the z-score in assay [3] (setting [13]), in [3] (setting [14]) and in assay [3] (setting [15]) were 0.217, 0.404 and 0.417, respectively. Also, the fluorescence slope in assay [5] is -0.551 (inactive). Further, the NADPH fluorescence slope in assay [6] is -3.2e-05 (inactive). Besides, the slope in assay [7] is 0.00478 (inactive). For the same compound, in assay [8], the outcome was “inactive; toxic”.
With `CCCOc1ccc2nc(NC(=O)OC)[nH]c2c1`, the inhibition of aggregation in assay [1] was -14.5% (inactive). The nuclei count in assay [1] came out at 98.6%; in [2], 126%. The inhibition was -34% (inactive) in assay [2]; 1.48% (inactive) in [4]; -11.7% (inactive) in assay [9]; 25.2% (inactive) in assay [10]; 74.2% (active) in assay [11]. The z-score was 0.515 in assay [3] (setting [13]), 0.392 in assay [3] (setting [14]) and -0.582 in assay [3] (setting [15]). In addition, the fluorescence slope in [5] was -0.47 (inactive). The NADPH fluorescence slope in [6] was -3.6e-05 (inactive). Besides, the slope in assay [7] is 0.00449 (inactive). In addition, the outcome in assay [8] was inactive.
As to `C[C@]12C=CC(=O)C=C1CC[C@H]1[C@@H]3C[C@@H](O)[C@](O)(C(=O)CO)[C@@]3(C)C[C@H](O)[C@@]12F`, in [1], the inhibition of aggregation was 23.7% (inactive). Moreover, the nuclei count in assay [1] was 50.2%; in assay [2] it was 117%. In addition, the inhibition was -61.6% (inactive) in assay [2]; 15.3% (inactive) in assay [4]; 6.05% (inactive) and 21.3% (inactive) in assay [9]; 13.3% (inactive) in assay [10]; 37.9% (inactive) in assay [11]. Also, the z-score is -0.539 in [3] (setting [13]), 1.04 in [3] (setting [14]) and -0.0271 in assay [3] (setting [15]). The fluorescence slope in [5] is -0.508 (inactive). For the same compound, the NADPH fluorescence slope in assay [6] is -6.2e-05 (inactive). In addition, the slope in assay [7] was 0.0055 (inactive). Further, in assay [8], the compound was called inactive.
As to `Cc1cc(C(C)(C)C)cc(C)c1CC1=NCCN1`, the inhibition of aggregation in assay [1] is 8.7% (inactive). Besides, the nuclei count in [1] is 94.6%; in [2], 129%. The inhibition was -76.9% (inactive) in assay [2]; 5.79% (inactive) in assay [4]; -10% (inactive) and -5.2% (inactive) in assay [9]; 2.07% (inactive) in assay [10]; 45.9% (inactive) in assay [11]. Moreover, the z-score in assay [3] (setting [13]) is 0.444; in assay [3] (setting [14]) it was -0.489; in assay [3] (setting [15]) it was -0.727. In addition, the fluorescence slope in assay [5] is -0.464 (inactive). In addition, the NADPH fluorescence slope in [6] is -7.1e-05 (inactive). The slope in [7] was 0.00474 (inactive). The result in [8] was inactive.
In the case of `CCOC(=O)c1cc2c(=O)n3cccc(C)c3nc2n(CCc2ccccc2)c1=N`, the inhibition of aggregation in assay [1] is -9% (inactive). Besides, the results for the nuclei count in assay [1] and in assay [2] were 86.6% and 116%, respectively. Also, the inhibition in [2] was -145% (inactive); in [4], -16.8% (inactive); in assay [9], 150% (active); in [10] it was 12% (inactive); in assay [11] it was 28.5% (inactive). For the same compound, the z-score was -0.746 in [3] (setting [13]), 0.0077 in assay [3] (setting [14]) and 0.78 in assay [3] (setting [15]). The fluorescence slope in [5] was -0.42 (inactive); in assay [12] it was 0.00314 (inactive). Moreover, in [6], the NADPH fluorescence slope was -2e-05 (inactive). The outcome in [8] was inactive.
As for `COC(=O)Nc1nc2ccc(C(=O)c3ccccc3)cc2[nH]1`, in assay [1], the inhibition of aggregation was -1.2% (inactive). Besides, the nuclei count in assay [1] worked out at 34.6%; in [2], 112%. Moreover, the inhibition is -48.7% (inactive) in assay [2]; 21.2% (inactive) in [4]; -3.25% (inactive) in assay [9]; 17.6% (inactive) in assay [10]; 46.8% (inactive) in assay [11]. For the same compound, the z-score in assay [3] (setting [13]) was 1.8; in assay [3] (setting [14]), -0.197; in assay [3] (setting [15]), -0.901. Also, in assay [5], the fluorescence slope is -0.437 (inactive). In addition, the NADPH fluorescence slope in [6] was -9.9e-05 (inactive). For the same compound, in assay [7], the slope was 0.0038 (inactive). Moreover, the call in assay [8] was inactive.
Regarding `CC(=O)Oc1ccc(C(c2ccc(OC(C)=O)cc2)c2ccccn2)cc1`, in [1], the inhibition of aggregation is -12.4% (inactive). Besides, the nuclei count in assay [1] turned out to be 99.8%; in assay [2] it was 100%. Further, the inhibition in [2] was -68.3% (inactive); in assay [4] it was 5.79% (inactive); in assay [9], 19.6% (inactive); in assay [10], 12.5% (inactive); in assay [11] it was 40.9% (inactive). Further, the results for the z-score in assay [3] (setting [13]), in assay [3] (setting [14]) and in assay [3] (setting [15]) were -0.73, 0.784 and 0.224, respectively. Moreover, the fluorescence slope in assay [5] was -0.45 (inactive). The NADPH fluorescence slope in assay [6] was -2.1e-05 (inactive). The slope in [7] is 0.00425 (inactive). Further, in [8], the compound was classed as inactive.
With `COc1cc(C2C(C#N)=C(N)Oc3cc(N)ccc32)cc(OC)c1OC` (stereo not given), in assay [1], the inhibition of aggregation was -94.1% (inactive). Besides, the results for the nuclei count in [1] and in [2] were 1.6% and 80.5%, respectively. Besides, the inhibition in [2] is -83.7% (inactive); in assay [4] it was 2.92% (inactive); in [9], 4.51% (inactive); in assay [10] it was 46.4% (inactive); in [11], 88.5% (active). The z-score in assay [3] (setting [13]) is 0.957; in assay [3] (setting [14]), -0.28; in assay [3] (setting [15]), -0.643. Also, the fluorescence slope in assay [5] was -0.434 (inactive). Further, in assay [6], the NADPH fluorescence slope was 1e-06 (inactive). Further, the slope in assay [7] is 0.00523 (inactive). For the same compound, in assay [8], the result was inactive.
Turning to `CC(=O)N[C@@H](CS)C(=O)O`, the inhibition of aggregation in assay [1] is 7.3% (inactive). Besides, the results for the nuclei count in assay [1] and in assay [2] were 104% and 120%, respectively. For the same compound, the inhibition is -49.2% (inactive) in assay [2]; 1.48% (inactive) in assay [4]; 3.13% (inactive) and -2.25% (inactive) in assay [9]; 11.9% (inactive) in assay [10]; 21% (inactive) in assay [11]. Also, the z-score in assay [3] (setting [13]) was 0.131; in [3] (setting [14]), -1.67; in [3] (setting [15]) it was 0.657. Further, in assay [5], the fluorescence slope was -0.543 (inactive). Further, in assay [6], the NADPH fluorescence slope was -3.7e-05 (inactive). Moreover, the slope in assay [7] was 0.0055 (inactive). Moreover, in assay [8], the outcome was inactive.
